NPR1 antag: blocks ANP-stimulated signaling of human Npr1 receptor | HEK293 hNpr1 GloSensor cGMP, ANP-stimulated luminescence | actives 1.6% (n = 76,000) | Potency, µM (top dose mostly 46.3 µM), actives largely listed as inhibitors | P16066; calls by dose curve; also: nearly all actives have a fitted effect of over 60% in size
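HEK293 cells stably expressing human Npr1 and cGMP GloSensor pGS-40F, loaded 2 h with 2% GloSensor reagent, given compound 30 min at room temperature. Luminescence read before and 20 min after 0.1 nM hNppA.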
NIH3T3 tox: NIH 3T3 cell cytotoxicity; NIH 3T3 viability, CellTiter-Glo ATP luminescence, 48-72 h; Potency, µM (doses to about 96.7 µM), hits mostly inhibitors; actives 4.3% (n = 94,000); AID 1345082; also: nearly all actives have a fitted effect of over 55% in size
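Cells were seeded at 400 per well, treated with pin-transferred compound, and kept 48 or 72 hr at 37 °C before CellTiter-Glo addition and luminescence imaging of cellular ATP.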
HEK cytotox: HEK 293 cell cytotoxicity | HEK 293 viability, ATP luminescence (CellTiter-Glo), 48-72 h | actives 6.6% (n = 94,000) | Potency, µM (titrated, usually from 115 µM), most hits filed as inhibitors; also: nearly all actives have a fitted effect of over 60% in size
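250 HEK 293 cells/well; compound by pintool; incubated 48 or 72 hr at 37 degree Celsius; CellTiter-Glo added, 10 min RT, luminescence imaged.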
GPT2 inh: blocks human glutamate pyruvate transaminase 2. Potency, µM (titrated, usually from 57.7 µM), hits mostly inhibitors. Q8TD30. actives 0.25% (n = 100,000). Recombinant GPT2, coupled pyruvate oxidase/HRP Amplex Red fluorescence; also: nearly all actives have a fitted effect of over 60% in size
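Inhibition is scored from Amplex Red fluorescence generated when pyruvate oxidase and HRP act on pyruvate released by GPT2. Reactions contain 10ng/uL enzyme, 250uM a-KG and 2mM L-alanine and run 30 min at room temperature.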
FLuc inh: inhibitors of firefly (Photinus pyralis) luciferase; actives 2.5% (n = 76,000); P08659; AID 1347043; Potency, µM (highest dose often 115 µM), usual class: inhibitors; purified P. pyralis luciferase, luminescence, biochemical; also: nearly all actives have a fitted effect of over 65% in size
Target sequence (P08659 whole entry, looked up): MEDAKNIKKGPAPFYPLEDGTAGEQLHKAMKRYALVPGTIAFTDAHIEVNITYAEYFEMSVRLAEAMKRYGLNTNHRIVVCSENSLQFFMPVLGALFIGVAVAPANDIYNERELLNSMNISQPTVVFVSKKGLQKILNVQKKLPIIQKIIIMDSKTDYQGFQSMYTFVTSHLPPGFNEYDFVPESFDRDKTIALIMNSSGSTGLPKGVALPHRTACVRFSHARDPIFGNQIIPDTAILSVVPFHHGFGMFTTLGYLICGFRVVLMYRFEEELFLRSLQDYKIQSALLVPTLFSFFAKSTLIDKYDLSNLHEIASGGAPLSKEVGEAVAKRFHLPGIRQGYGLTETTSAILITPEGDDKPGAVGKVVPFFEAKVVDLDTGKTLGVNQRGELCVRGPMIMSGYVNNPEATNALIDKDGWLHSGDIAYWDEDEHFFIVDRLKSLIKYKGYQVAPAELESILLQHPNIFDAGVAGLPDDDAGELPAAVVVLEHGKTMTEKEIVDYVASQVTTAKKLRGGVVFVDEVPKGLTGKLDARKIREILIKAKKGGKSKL
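Cell-free enzyme assay, 10nM P. pyralis luciferase, luciferin and ATP each at 10uM. Inhibition profiled over a 6-point titration, read as luminescence.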
Each line names hits and unclear results; the compound was inactive in the other large screens. A selection: hits, their analogues and other compounds. The true share with any hit is near 10%. Unless noted, calls follow the shape of the dose curve; as a rule, active = well fitted curve in the direction sought with a large enough effect; inconclusive = small, poorly fitted or top-dose-only effect, or another doubt; inactive = no such curve, though single readings can be large; an effect the other way counts as inactive or inconclusive.

O=C(Cc1ccc(Cl)cc1)N1CCC(c2n[nH]c(=O)n2-c2ccccc2)CC1	NIH3T3 tox 31.6µM
COc1ccc(C(=O)N[C@@H]2CN(C(=O)NCc3ccccc3)CCC[C@H]2O)cc1	none
O=C(CCC1CCN(C(=O)c2ccccc2)CC1)N1CCOCC1	FLuc inh inconclusive
CCn1cc(-c2ccc(OC)cc2)cc1C(=O)N1CCCCCC1	HEK cytotox inconclusive
O=C(Nc1ccc2oc(-c3ccccc3)nc2c1)C1CCN(c2cnn(Cc3ccccc3)c(=O)c2)C1 (stereo not drawn)	FLuc inh inconclusive
COC[C@H]1C[C@@H](NC(=O)c2ccc(Cl)cc2)[C@H](O)[C@@H]1O	none
O=C(c1cccc2[nH]ccc12)N1CC(Oc2cccc(-c3nc(-c4ccccc4)no3)c2)C1	NIH3T3 tox inconclusive, HEK cytotox 35µM, FLuc inh inconclusive
CC1(CNc2ccccc2)COc2ccc(C(=O)NCCc3ccccn3)cc2N1 (stereo not drawn)	NIH3T3 tox inconclusive, HEK cytotox 100µM
CN1CCCN(S(=O)(=O)c2cccc(Cl)c2)c2ccccc21	NIH3T3 tox inconclusive, HEK cytotox 40µM
O=C(O)Cn1ccc2cc(OCC3CCN(C(=O)Cc4ccccc4)CC3)cnc21	NIH3T3 tox 100µM
COc1cccc(C(=O)Nc2cc(-c3ccccn3)nn2-c2ccccc2)c1	none (no result: NPR1 antag, FLuc inh)
CCOCCNc1ncnc2c1CN(c1ccc(C)cc1)C(=O)CN2C	GPT2 inh inconclusive
CNC(=O)N1CCC(C2CCN(C(=O)Cc3ccsc3)C2)CC1 (stereo not drawn)	none
COc1cc(-c2cc(-c3ccccc3)nc3c(C)noc23)ccn1	NIH3T3 tox inconclusive
CC(C)(C)c1cc(C(=O)N2CCCC2)nn2cccc12	NIH3T3 tox 28µM, HEK cytotox inconclusive (no result: NPR1 antag, FLuc inh)
O=C(NC1CC1)C1CCCN(Cc2cccc(-c3ccc(F)cc3F)c2)C1 (stereo not drawn)	NIH3T3 tox inconclusive, HEK cytotox 40µM (no result: NPR1 antag, FLuc inh)
O=C(NCc1ccccc1F)c1ccc2nc(-c3cccnc3)oc2c1	HEK cytotox inconclusive (no result: NPR1 antag, FLuc inh)
Cn1cccc1C(=O)N1CC(Oc2cccc(-c3nc(-c4ccccc4)no3)c2)C1	NIH3T3 tox inconclusive, HEK cytotox 45µM, FLuc inh inconclusive
Cc1sc2ccn(CC(C)C)c(=O)c2c1C(=O)N1CCCCC1	HEK cytotox 28µM
CC1=C[C@@H](CNS(=O)(=O)c2ccc(C)cc2)[C@H](C(C)C)C[C@H]1CC(=O)N(C)Cc1cccnc1	NIH3T3 tox 11µM, HEK cytotox 45µM
CN(CCn1cc(-c2nccn2C)nn1)S(C)(=O)=O	none
COc1ccccc1-c1cc2[nH]ccc2c(C(=O)NCc2c(C)cc(C)[nH]c2=O)n1	NIH3T3 tox inconclusive, HEK cytotox inconclusive, GPT2 inh inconclusive
OCc1cccc(-c2ccc3ncc(Nc4ccnc(N5CCOCC5)c4)n3n2)c1	NIH3T3 tox inconclusive, HEK cytotox 100µM, FLuc inh inconclusive
CC(C)Oc1cccc(-c2nc(C(=O)NCc3ccco3)cs2)c1	NIH3T3 tox inconclusive, HEK cytotox inconclusive, FLuc inh inconclusive
CN(C)c1ccc(CN2CC[C@H](c3nc4ncccc4[nH]3)C2)cc1	none
O=C(NCc1ccc(Cl)cc1)c1cc2n(n1)CC(c1ccc3c(c1)OCO3)OC2 (stereo not drawn)	NIH3T3 tox inconclusive, HEK cytotox inconclusive
CCN1C(=O)CN(C(=O)c2cccc(C)c2)CC12CCOCC2	none
O=C(NCc1cccc(Cl)c1)C1CCN(C(=O)c2ncn3c2COC(c2ccc(F)cc2)C3)CC1 (stereo not drawn)	GPT2 inh inconclusive, FLuc inh 25µM
COCC1CN(S(=O)(=O)c2cc(Cl)ccc2OC)CC12CCNCC2 (stereo not drawn)	none
Cc1ccccc1CN1Cc2nc(Nc3ccccc3)ccc2OCC1=O	NIH3T3 tox inconclusive, HEK cytotox 71µM
CN(C)Cc1cc(C[C@@H]2C[C@H](NCc3ccc(F)cc3)C2(C)C)no1	NIH3T3 tox inconclusive, HEK cytotox inconclusive
O=C(c1ccccc1)N1Cc2[nH]cnc2C[C@H]1c1nc(-c2ccncc2)no1	none
CC(=O)Nc1ccc(C(=O)NC2CCN(c3cc(-c4ccc(Cl)cc4)[nH]n3)CC2)cc1	NIH3T3 tox 22.4µM, HEK cytotox 31.6µM
COc1ccccc1-c1ccc(C(=O)N2CCC(NC(=O)Nc3ccccc3)CC2)cc1	NIH3T3 tox inconclusive, HEK cytotox 40µM (no result: NPR1 antag, FLuc inh)
CCc1cccc2c(C(CC(=O)NCCc3ccccc3)c3ccc(OC)c(OC)c3)c[nH]c12 (stereo not drawn)	NIH3T3 tox inconclusive, HEK cytotox inconclusive, FLuc inh inconclusive
CC(C)NC(=O)C1COC2(CCN(C(=O)C(C)(C)C)CC2)N1C(=O)c1ccc(F)cc1 (stereo not drawn)	none
C[C@H]1CCCN1C(=O)c1nnc(CNCc2cccc(Cl)c2)n1-c1ccccc1	NIH3T3 tox inconclusive, HEK cytotox inconclusive
O=C(c1ccc(F)cc1)N1CCn2c(nn(-c3ccc([N+](=O)[O-])cc3)c2=O)C1	GPT2 inh inconclusive
COc1cccc(-c2ccc(CN3CCCC3C(=O)NCc3ccc(C(F)(F)F)cc3)cc2)c1 (stereo not drawn)	NIH3T3 tox inconclusive, HEK cytotox 35.5µM (no result: NPR1 antag, FLuc inh)
O[C@H]1CC[C@@H](Cc2cc(-c3ccc(F)cc3)on2)O[C@@H]1CNCc1ccncc1	none
Cc1ccc(-c2cc3c(ccn3CC3CCN([S+](C)(=O)[O-])CC3)c(N3CCOCC3)n2)cn1	NIH3T3 tox inconclusive
COc1ccc(N2CC(c3noc(-c4ccc(F)cc4)n3)CC2=O)cc1OC (stereo not drawn)	HEK cytotox inconclusive
COC(=O)[C@@H]1Cc2ncn(Cc3ccc(Cl)cc3)c2CN1C(=O)c1ccc(C#N)cc1	NIH3T3 tox inconclusive
CCn1cc(CN(C)C(=O)c2cc(-c3ccc(OC)cc3)cn2CC)c(C)n1	NPR1 antag inconclusive, NIH3T3 tox inconclusive, HEK cytotox 35.5µM, GPT2 inh inconclusive, FLuc inh 39.8µM
C[C@@H]1O[C@@H](O[C@H]2[C@H](Oc3cc(O)c(C(=O)CCc4ccc(O)cc4)c(O)c3)O[C@H](CO)[C@@H](O)[C@@H]2O)[C@H](O)[C@H](O)[C@H]1O	GPT2 inh 7.1µM (no result: NPR1 antag, NIH3T3 tox, HEK cytotox, FLuc inh)
O=C(CCC1CCN(C(=O)c2ccccc2)CC1)N1CCC(Cc2ccccc2)CC1	NIH3T3 tox inconclusive, HEK cytotox inconclusive
CCc1ccc(C(=O)N2CCC(N3C(=O)N(Cc4cccnc4)CC34CCOC4)CC2)cc1 (stereo not drawn)	NIH3T3 tox inconclusive (no result: NPR1 antag, FLuc inh)
CC1=NS(=O)(=O)N(C)C=C1C(=O)OCc1nc(C2CC2)no1	none
CCOCCCNc1ncnc2c1CN(C1CCCCC1)C(=O)CN2C	GPT2 inh inconclusive (no result: NPR1 antag, FLuc inh)
Cc1ccc(C2NC(=O)N(CC(=O)Nc3ccc(F)c(F)c3)C3=C2C(=O)OC3)cc1 (stereo not drawn)	NIH3T3 tox inconclusive, HEK cytotox 20µM

Screening data: PubChem BioAssay, National Center for Advancing Translational Sciences (NCATS)
